# VDR inh: blocks the human vitamin D receptor; VDR-SRC2-3 peptide fluorescence polarization, 2 h; Potency, µM, without a hit: max response, negative = inhibition, usual class: inhibitors; 0.93% of 400,000 active; P11473; also: % is scaled to controls: 0 for no effect and ±100 for the full control effect
# Target sequence (P11473 whole entry, looked up): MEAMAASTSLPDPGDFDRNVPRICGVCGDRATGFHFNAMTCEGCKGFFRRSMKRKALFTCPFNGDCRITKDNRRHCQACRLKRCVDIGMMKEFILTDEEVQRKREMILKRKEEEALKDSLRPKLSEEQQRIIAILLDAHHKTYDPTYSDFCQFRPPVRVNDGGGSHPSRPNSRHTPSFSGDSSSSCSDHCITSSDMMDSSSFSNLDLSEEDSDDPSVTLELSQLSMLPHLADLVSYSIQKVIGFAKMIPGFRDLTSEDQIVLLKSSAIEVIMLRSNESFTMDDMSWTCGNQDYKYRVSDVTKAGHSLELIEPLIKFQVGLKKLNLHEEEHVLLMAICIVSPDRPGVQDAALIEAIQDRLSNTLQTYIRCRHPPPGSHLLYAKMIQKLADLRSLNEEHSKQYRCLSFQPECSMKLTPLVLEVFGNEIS
#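 VDR–SRC2-3 interaction, FP format. Cmpds 23 nl via pintool, brief spin, 2 h ambient incubation.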
# HP1b chromo inh: blocks HP1-beta chromodomain binding to methylated histone tails; AlphaScreen HP1-beta / biotin-H3K9me3 peptide binding; Potency, µM (titrated, usually from 114 µM), for the others: at the top dose activity change, negative = inhibition, most hits filed as inhibitors; 0.56% of 390,000 active; AID 540317; also: nearly all actives have a fitted effect of over 70% in size
# Target sequence (P83916 whole entry, looked up): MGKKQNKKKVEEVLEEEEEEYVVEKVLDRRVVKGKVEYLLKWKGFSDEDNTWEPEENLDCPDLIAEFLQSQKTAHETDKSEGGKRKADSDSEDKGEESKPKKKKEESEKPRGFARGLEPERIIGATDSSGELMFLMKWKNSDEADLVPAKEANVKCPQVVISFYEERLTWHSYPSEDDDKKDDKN
#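 AlphaScreen: HP1-beta (50 nM) preformed 30 min with biotin-H3(1-18)K9me3 peptide (50 nM) in PBS pH 7.4, 0.01% Tween-20. Compound added for 30 min at RT, then streptavidin donor/nickel chelate acceptor beads (10 ug/mL) for 30 min.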
# PLK1 PBD inh: blocks phosphopeptide binding to human PLK1 polo-box domain. P53350. Plk1 PBD binding of FITC phosphopeptide, fluorescence polarization. Potency, µM, for the others: max response, negative = inhibition, actives largely listed as inhibitors. AID 720504. 2.8% of 360,000 active; also: series mostly up to about 57 µM; % is scaled to controls: 0 for no effect and ±100 for the full control effect; nearly all actives have a fitted effect of over 65% in size
# G9a inh: inhibitors of human histone lysine methyltransferase G9a; Q96KQ7; G9a H3K9 monomethylation, AlphaScreen, 2 h; Potency, µM (highest dose often 102 µM), for inactives: at the highest dose activity, negative = inhibition, hits mostly inhibitors; 8.8% of 350,000 active; AID 504332; also: % is scaled to controls: 0 for no effect and ±100 for the full control effect; nearly all actives have a fitted effect of over 75% in size
#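 Methyltransferase reactions run at room temperature for 2 h (20 nM enzyme, 500 nM biotin-H3K9 peptide, 20 uM SAM) after a 15 min compound preincubation; product detected by AlphaScreen beads and anti-H3K9me1 antibody.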
# JMJD2A Tudor: blocks the human JMJD2A Tudor domain | AID 504339 | Potency, µM (doses to about 114 µM), for the others: top-dose activity change, negative = inhibition, most hits filed as inhibitors | AlphaScreen JMJD2A-Tudor / H3K4me3 peptide binding | O75164 | 4.4% of 390,000 active; also: % is scaled to controls: 0 for no effect and ±100 for the full control effect; nearly all actives have a fitted effect of over 50% in size
# BAZ2B inh: BAZ2B (human) inhibition | Potency, µM (doses to about 114 µM), inactives show at the top dose activity change, negative = inhibition, usual class: inhibitors | AlphaScreen BAZ2B-H3K14Ac peptide displacement | 4.4% of 360,000 active | Q9UIF8; also: % is scaled to controls: 0 for no effect and ±100 for the full control effect; nearly all actives have a fitted effect of over 60% in size
#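 Inhibition is scored as reduced AlphaScreen emission. The BAZ2B/b-H3(5-23)K14Ac complex (50 nM each) in PBS pH 7.4, 0.01% Tween-20 meets compound (up to 110 uM) for 30 min at RT before bead addition.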
# Numbers without * were called inactive; u = inconclusive; x = not tested or not shown; [ ] = dose if it differs, or a comment. This is a sample that favours compounds with a hit; in the whole collection about 11% have one here. Calls follow the shape of the dose curve; as a rule, active = well fitted curve in the direction sought with a large enough effect; inconclusive = small, poorly fitted or top-dose-only effect, or another doubt; inactive = no such curve, though single readings can be large; an effect the other way counts as inactive or inconclusive. Potency is read from the fitted curve at half-maximal effect.
SMILES,VDR inh,HP1b chromo inh,PLK1 PBD inh,G9a inh,JMJD2A Tudor,BAZ2B inh
CC(c1n[nH]c(=S)n1-c1ccc(Cl)cc1)N(C)C (stereo not given),-22%,-19%,-11%,8.9µM*,7.9µM*,-11%
O=C(N/N=C/c1cc(Br)cc([N+](=O)[O-])c1O)c1ccc(NC(=O)c2ccc(F)cc2)cc1,-16%,u,u,35µM*,32µM*,13µM*
CC(C)N(C)C1CCN(S(=O)(=O)c2ccc3[nH]c(=O)ccc3c2)CC1,7%,25%[57 µM],x,2%[59 µM],-1%,3%
CN(C)c1ccnc2c[cH-]cc12.[Fe].c1ccc(-[c-]2[c-](-c3ccccc3)[c-](-c3ccccc3)[c-](-c3ccccc3)[c-]2-c2ccccc2)cc1 (stereo not given),-9%,3.2µM*,-14%,u,4µM*,1.6µM*
Cc1nnc(NC(=O)c2ccc3c(c2)OCO3)s1,11%,24%,-9%,-2%,0%,-1%
Cc1cccc(NC(=O)CN2C(=O)CCn3nc(-c4cccn4C)cc32)c1C,12%,6%[57 µM],x,-31%[59 µM],-30%,-24%
COc1ccccc1N1CCN(C(c2cc3ccc(C)cc3[nH]c2=O)c2nnnn2C2CCCC2)CC1 (stereo not given),-16%,-1%,-9%,28µM*,u,u
CCOC(=O)c1cc2c(ccn2C)n1CC(=O)N1CCCC(C)C1 (stereo not given),8%,-9%,-4%,15%[59 µM],-18%,u
Cc1ccc(C(O)C(=O)c2ccco2)cc1 (stereo not given),-4%,101%,-6%,-2%[2.33 µM],-3%,-1%
Cc1ccc(OCC(=O)Nc2ccc(S(=O)(=O)N3CCN(C)CC3)cc2)cc1,-1%,53%,-6%,11µM*,-13%,-37%
CCCCNC(=O)/C(=C\c1ccc([N+](=O)[O-])o1)NC(=O)c1ccccc1,-8%,-7%,21µM*,-48%,-6%[11.4 µM],-20%
Cc1cc(C2=NNC(=NCCc3ccccc3)SC2)c(C)n1-c1c(C)n(C)n(-c2ccccc2)c1=O,-10%,-7%,-17%,-11%[59 µM],-10%,-9%
Cc1ccc(NC(=O)CN(C)C(=O)c2cccc(-n3cccc3)c2)cc1,3%,20µM*,u,25µM*,u,11µM*
CC(=O)O[C@](C)(CCC=C(C)C)C1CC=C(C)CC1 (stereo not given in full),1%,x,x,x,x,x
O=C(NC(=S)Nc1ccccc1)c1cc(-c2ccccc2)nc2ccccc12,-5%,-26%,-14%,u,u,u
Cc1cc(Cl)n2c(nc3cc(F)c(F)cc32)c1C#N,16µM*,60%,u,-38%,-4%,5%
c1ccc(CN2CCN(CCOCCOc3ccc4c(c3)CCC4)CC2)cc1,-14%,u,8%,x,0.79µM*,u
Cc1c(C(=O)NCCc2ccc(Cl)cc2)sc2nc3n(c(=O)c12)CCCC3,1%,53%,x,u,-33%,40µM*
Cc1cccc(C)c1NC(=O)C1C2C=CC(C2)C1C(=O)NCc1ccccn1 (stereo not given),6%,9%,-6%,u,-17%,79µM*
O=C(NC(=S)NNC(=O)c1ccco1)c1ccccc1,-22%,19%,-27%,25µM*,-29%,4%
COCCCn1c(SCc2ccccc2F)nc2c(sc3ccccc32)c1=O,20%,93%,x,0%[59 µM],-5%,28%
CCOc1ccc(-c2noc([C@@H]3O[C@H](CO)[C@@H](O)[C@H]3O)n2)cc1,x,x,0%,x,x,x
CSc1ccccc1C(=O)NCc1ccc2c(c1)OCO2,-17%,8%,-10%,-48%[59 µM],-20%,-16%
COc1ccc(-c2ccc(C3C4C=CCCC4(C)C(=O)N3Cc3ccccc3)c(F)c2)cc1 (stereo not given),-24%,33%,x,x,-28%,x
CSc1ccccc1C(=O)C1CCCN(C(=O)CCc2cccnc2)C1 (stereo not given),-13%,45%,-25%,-3%,-9%,-3%
SMILES,VDR inh,HP1b chromo inh,PLK1 PBD inh,G9a inh,JMJD2A Tudor,BAZ2B inh
CC[C@@H]1C=C(C(=O)O)[C@H](c2ccc(Cl)cc2)N1S(=O)(=O)c1ccc(C)cc1,-10%,41%,-1%,x,1%,x
COCCNCc1ccc(Cl)cc1Cl,-3%,72%,u,u,-7%,-23%
CCOc1ccc(/C=C/C(=O)c2ccccc2)cc1,u,87%,-5%,212%,71%,55%
COc1ccc(-c2onc(C)c2C)cc1S(=O)(=O)N(C)Cc1ccccc1,15%,79%,x,-4%[59 µM],-6%,-4%
Fc1cccc(Cl)c1CNC(c1ccccc1)c1ccccc1,-7%,202%,3%,23%[59 µM],115%,195%
CC1CN(Cc2ccc(C#N)cc2Cl)CC(C)O1 (stereo not given),4%,33%,-9%,35µM*,u,-6%
Cc1cccc(N2CCN(C(=O)c3ccc4c(c3)c(C)c(C)n4C)CC2)c1C,20%,u,x,-4%[59 µM],-2%,0%
CCOC(=O)C1Nc2ccc(C(=O)O)cc2C2C=CCC12 (stereo not given),16µM*,7.9µM*,3µM*,24%[0.501 µM],4µM*,40µM*
CN(C)CCN(C(=O)c1ccc(S(=O)(=O)N(C)CC2CCCO2)cc1)c1nc2cc3c(cc2s1)OCO3 (stereo not given),11%,-12%,-6%,u,u,-38%
O=C(CCNS(=O)(=O)c1ccc(F)cc1)N1CCN(c2ncccn2)CC1,x,x,-3%,x,x,x
Cc1ccc(S(=O)(=O)O)cc1C,5%,x,x,26%[59 µM],x,x
CCN1CCN(c2ncnc3sc4c(c23)CCC(C)C4)CC1 (stereo not given),14%,22%,-6%,u,-14%,-2%
COc1ccc(-c2[nH]ncc2CN(CC2CCC(=O)N2)C(C)C)cc1F (stereo not given),u,-14%[57 µM],27µM*,u,u,-10%
Cc1ccc(NC(=O)Cn2c(=O)oc3cc(S(=O)(=O)N4CCCCC4)ccc32)c(Cl)c1,2%,39%,x,6%[59 µM],-5%,7%
C=CCn1c(=S)[nH]c2sc3c(c2c1=O)CCCC3,-20%,27%,u,20%[0.501 µM],-22%,0%
COCOc1cccc(CN2CCC2(C)C(=O)Nc2cc(OC)ccc2OC)c1 (stereo not given),x,x,5%,x,x,x
CCOC(=O)c1ccc(N2C(=O)c3n[nH]c(-c4ccco4)c3C2c2ccc(C)cc2)cc1 (stereo not given),-23%,-28%,x,11µM*,u,x
CCOc1cccc(C(=O)Nc2nnc(-c3ccco3)s2)c1,8%,53%,-22%,56µM*,-16%,u
CCN(CC)CCOCCOc1ccccc1F,-8%,15%,-1%,-6%,-17%,u
c1ccc(SCc2nc3ccccc3s2)nc1,-24%,66%,19µM*,35µM*,18%,1%

# Screening results (PubChem)
